# Data as given in PMC10812921, “Transcriptional Coactivator BOB1 (OBF1, OCA-B) Modulates the Specificity of DNA Recognition by the POU-Domain Factors OCT1 and OCT2 in a Monomeric Configuration”.
# Columns and labels:
# POU1 (OCT1 POU domain) = POU1 (OCT1 POU domain) (human, UniProt P14859 260-458); assay: EMSA-SELEX-seq; no BOB1; 20 mM Tris-HCl pH 7.6, 140 mM NaCl, 10% glycerol, 0.5 mM EDTA, 0.05% Triton X-100, 0.1 mg/mL BSA, 0.1 mg/mL poly(dI-dC), 5 mM DTT, room temperature, 20 min; high values mean tight binding; settings: protein: recombinant; dsDNA, one strand shown
# How it was run: (§1)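 Binding preference is reported as the percentage of sequenced 8-mers that match a motif pattern. Tagged POU-domain proteins were made in E. coli BL21, purified under denaturing conditions and renatured. A 30 ng portion was combined with 300 ng of a PCR-amplified double-stranded random 35-nt library, with or without 28 ng coactivator protein, in 20 μL Tris–HCl pH 7.6 binding buffer for 20 min at RT. Complex bands were excised from native 6% PAGE, eluted and PCR-amplified over four rounds before Illumina sequencing.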
# POU2 (OCT2 POU domain) = biological target: T1, POU2 (OCT2 POU domain) (human, UniProt P09086 175-386); assay: as above; settings: protein: recombinant; dsDNA, one strand shown
# T1 sequence: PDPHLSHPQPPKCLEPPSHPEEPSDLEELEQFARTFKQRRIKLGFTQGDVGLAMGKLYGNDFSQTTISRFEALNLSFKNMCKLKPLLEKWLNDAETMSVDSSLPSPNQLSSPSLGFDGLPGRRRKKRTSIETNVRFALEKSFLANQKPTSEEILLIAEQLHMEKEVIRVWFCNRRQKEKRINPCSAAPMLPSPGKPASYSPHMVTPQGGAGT
# How it was run: as §1
# [1] = biological target: POU1 (OCT1 POU domain);BOB1 (OBF1, OCA-B) (human;human, UniProt P14859;Q16633 260-458;1-256, |); assay: EMSA-SELEX-seq; with BOB1 (ternary complex band); 20 mM Tris-HCl pH 7.6, 140 mM NaCl, 10% glycerol, 0.5 mM EDTA, 0.05% Triton X-100, 0.1 mg/mL BSA, 0.1 mg/mL poly(dI-dC), 5 mM DTT, room temperature, 20 min; high values mean tight binding; settings: protein: recombinant;recombinant; copies: 1;1; dsDNA, one strand shown
# How it was run: as §1
# [2] = biological target: T2, POU2 (OCT2 POU domain);BOB1 (OBF1, OCA-B) (human;human, UniProt P09086;Q16633 175-386;1-256, |); assay: as above; settings: protein: recombinant;recombinant; copies: 1;1; dsDNA, one strand shown
# T2 sequence 1: T1 sequence
# T2 sequence 2: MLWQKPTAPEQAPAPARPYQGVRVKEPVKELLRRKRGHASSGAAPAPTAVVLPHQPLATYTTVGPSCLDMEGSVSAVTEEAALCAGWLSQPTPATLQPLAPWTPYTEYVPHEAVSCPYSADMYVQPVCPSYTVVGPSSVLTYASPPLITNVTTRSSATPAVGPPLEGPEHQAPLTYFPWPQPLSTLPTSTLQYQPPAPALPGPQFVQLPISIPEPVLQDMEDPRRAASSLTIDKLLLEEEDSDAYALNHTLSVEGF
# How it was run: as §1
# POU1 (OCT1 POU domain), sequence (P14859 260-458): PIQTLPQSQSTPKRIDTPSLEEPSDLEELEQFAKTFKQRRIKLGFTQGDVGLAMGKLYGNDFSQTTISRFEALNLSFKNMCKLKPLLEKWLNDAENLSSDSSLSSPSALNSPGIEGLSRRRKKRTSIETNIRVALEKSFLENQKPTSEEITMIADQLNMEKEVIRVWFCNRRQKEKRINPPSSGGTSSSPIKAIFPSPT
Sequence,binding signal (POU1 (OCT1 POU domain)),binding signal (POU2 (OCT2 POU domain)),binding signal [1],binding signal [2]
AACTCAAC,0.0168 % of ANNNNAAN 8-mers,0.0288 % of ANNNNAAN 8-mers,0.0172 % of ANNNNAAN 8-mers,0.0182 % of ANNNNAAN 8-mers
ATATTAAA,0.297 % of ANNNNAAN 8-mers,0.365 % of ANNNNAAN 8-mers,0.131 % of ANNNNAAN 8-mers,0.14 % of ANNNNAAN 8-mers
ATGAAAAG,0.135 % of ANNNNAAN 8-mers,0.106 % of ANNNNAAN 8-mers,0.175 % of ANNNNAAN 8-mers,0.0867 % of ANNNNAAN 8-mers
AGGGTAAT,0.186 % of ANNNNAAN 8-mers,0.279 % of ANNNNAAN 8-mers,0.12 % of ANNNNAAN 8-mers,0.129 % of ANNNNAAN 8-mers
AACGTAAC,0.0179 % of ANNNNAAN 8-mers,0.0236 % of ANNNNAAN 8-mers,0.0211 % of ANNNNAAN 8-mers,0.0272 % of ANNNNAAN 8-mers
ATCCGAAA,0.0305 % of ANNNNAAN 8-mers,0.0374 % of ANNNNAAN 8-mers,0.0308 % of ANNNNAAN 8-mers,0.0338 % of ANNNNAAN 8-mers
AGAGAAAA,0.0702 % of ANNNNAAN 8-mers,0.065 % of ANNNNAAN 8-mers,0.0574 % of ANNNNAAN 8-mers,0.0504 % of ANNNNAAN 8-mers
AAGAAAAG,0.0732 % of ANNNNAAN 8-mers,0.0633 % of ANNNNAAN 8-mers,0.0905 % of ANNNNAAN 8-mers,0.0652 % of ANNNNAAN 8-mers
AAGTAAAG,0.0545 % of ANNNNAAN 8-mers,0.0541 % of ANNNNAAN 8-mers,0.0687 % of ANNNNAAN 8-mers,0.0545 % of ANNNNAAN 8-mers
ACTAGAAA,0.032 % of ANNNNAAN 8-mers,0.0322 % of ANNNNAAN 8-mers,0.0261 % of ANNNNAAN 8-mers,0.0305 % of ANNNNAAN 8-mers
AGTAAAAA,0.0911 % of ANNNNAAN 8-mers,0.0679 % of ANNNNAAN 8-mers,0.103 % of ANNNNAAN 8-mers,0.0578 % of ANNNNAAN 8-mers
ACGGCAAT,0.0332 % of ANNNNAAN 8-mers,0.0368 % of ANNNNAAN 8-mers,0.0336 % of ANNNNAAN 8-mers,0.0289 % of ANNNNAAN 8-mers
ATCGCAAT,0.0336 % of ANNNNAAN 8-mers,0.0391 % of ANNNNAAN 8-mers,0.0328 % of ANNNNAAN 8-mers,0.0347 % of ANNNNAAN 8-mers
ATCTTAAA,0.0648 % of ANNNNAAN 8-mers,0.0552 % of ANNNNAAN 8-mers,0.0515 % of ANNNNAAN 8-mers,0.0636 % of ANNNNAAN 8-mers
AGTAAAAT,0.226 % of ANNNNAAN 8-mers,0.179 % of ANNNNAAN 8-mers,0.236 % of ANNNNAAN 8-mers,0.148 % of ANNNNAAN 8-mers
AAGTCAAC,0.0256 % of ANNNNAAN 8-mers,0.0236 % of ANNNNAAN 8-mers,0.0308 % of ANNNNAAN 8-mers,0.0272 % of ANNNNAAN 8-mers
AACTGAAA,0.0358 % of ANNNNAAN 8-mers,0.0386 % of ANNNNAAN 8-mers,0.0382 % of ANNNNAAN 8-mers,0.038 % of ANNNNAAN 8-mers
AGGTTAAG,0.0522 % of ANNNNAAN 8-mers,0.0639 % of ANNNNAAN 8-mers,0.0542 % of ANNNNAAN 8-mers,0.052 % of ANNNNAAN 8-mers
AGAGAAAT,0.0679 % of ANNNNAAN 8-mers,0.0708 % of ANNNNAAN 8-mers,0.0753 % of ANNNNAAN 8-mers,0.0784 % of ANNNNAAN 8-mers
ACTTCAAA,0.0256 % of ANNNNAAN 8-mers,0.0322 % of ANNNNAAN 8-mers,0.0336 % of ANNNNAAN 8-mers,0.0256 % of ANNNNAAN 8-mers
AATACAAC,0.0412 % of ANNNNAAN 8-mers,0.0403 % of ANNNNAAN 8-mers,0.0336 % of ANNNNAAN 8-mers,0.0545 % of ANNNNAAN 8-mers
ACGAAAAG,0.032 % of ANNNNAAN 8-mers,0.0368 % of ANNNNAAN 8-mers,0.046 % of ANNNNAAN 8-mers,0.0413 % of ANNNNAAN 8-mers
AATGGAAG,0.101 % of ANNNNAAN 8-mers,0.076 % of ANNNNAAN 8-mers,0.0644 % of ANNNNAAN 8-mers,0.0792 % of ANNNNAAN 8-mers
AGCAGAAG,0.0233 % of ANNNNAAN 8-mers,0.0207 % of ANNNNAAN 8-mers,0.0308 % of ANNNNAAN 8-mers,0.0264 % of ANNNNAAN 8-mers
AGGTAAAT,0.379 % of ANNNNAAN 8-mers,0.269 % of ANNNNAAN 8-mers,0.55 % of ANNNNAAN 8-mers,0.391 % of ANNNNAAN 8-mers
AGAATAAG,0.0686 % of ANNNNAAN 8-mers,0.101 % of ANNNNAAN 8-mers,0.0527 % of ANNNNAAN 8-mers,0.0702 % of ANNNNAAN 8-mers
AAGGAAAT,0.199 % of ANNNNAAN 8-mers,0.157 % of ANNNNAAN 8-mers,0.288 % of ANNNNAAN 8-mers,0.171 % of ANNNNAAN 8-mers
AATTTAAT,0.306 % of ANNNNAAN 8-mers,0.333 % of ANNNNAAN 8-mers,0.182 % of ANNNNAAN 8-mers,0.162 % of ANNNNAAN 8-mers
ACACTAAG,0.0179 % of ANNNNAAN 8-mers,0.0219 % of ANNNNAAN 8-mers,0.0226 % of ANNNNAAN 8-mers,0.0289 % of ANNNNAAN 8-mers
AGGCCAAT,0.0339 % of ANNNNAAN 8-mers,0.0443 % of ANNNNAAN 8-mers,0.0316 % of ANNNNAAN 8-mers,0.0413 % of ANNNNAAN 8-mers
